Changes are numbered by the printed parent chain. The full ranking holds about 9,900 sequences; the median of “r (bound/input frequency ratio)” is about 0.7, and the highest 2% start at about 6.5. For the sample, the highest values were picked, then their nearest neighbours and some sequences at random.
B1: ENSMUSG00000032194.180|Kank2|82:88;185:189 (ssRNA)
RNA: GGGAGUUCUACAGUCCGACGAUCGCUUCGAUAUCCGCAUGCUAUGGCCUCAGAGCACUCCCAGAACUAGCUUAAAGUGACAGGCUUUGCUGAAAUCCAAAGGGACAAAAGAGUAGUUUUAUGUUACACACAUUGUUUUUAAUGCCCUGGAGCUCCUGCUGGUGACAGGAGAGACAGACAGGCUGCACCUUUCUCUAACUGGGGUUCCUUUCUGGCCCCAGGAUCUCACACACGUUCGUGGGGGGAUUUUGUUGUUGUUUCUUUGUUUCUUUUCUUCAUAAAGAAGAAAAAGGAAACAACUUCUCUCUUGCGGUCGCACUAGUGUGGAAUUCUCGGGUGUCAAGG
B2: ENSMUSG00000061578.618|Ksr2 (ssRNA)
RNA: GGGAGUUCUACAGUCCGACGAUCGCUUCGAUAUCCGCAUGCUAGUGGCUUGCCUGGCUGGCCUGUGAUAUAGUGGACUGUCUUAGUGAUCGGACUUCAGGGAGCAACCUAUAGGAAAUGCAAAGGCUUAGAGGGGACGGACAGCUCCCUGACCCUGGAUGGCCAGGAAUGGUGCUAGCUAGGGUGUGAGCCAAGCCCUUGAGGCUACUGUGAGUUAUGAGAUGUGUCCAACCCUCAGCCCACAGACUGCAUAUGCCCCAGGACAGCUGUGAAGGUGACCCAAUACAAAAUCGUAAACUAACUUCUCUUGCGGUCGCACUAGUGUGGAAUUCUCGGGUGUCAAGG
B3: ENSMUSG00000061578.593|Ksr2 (ssRNA)
RNA: GGGAGUUCUACAGUCCGACGAUCGCUUCGAUAUCCGCAUGCUAUCUGGGAUAAAAAAAAAAAGUCAAAAGAAAUAAAAUAUGAUUCAGGCAAAUUCAAUGCAACUCAAAAUUUCCACCAAUCCCAUAUUGUCCCUAGCAAUGACAAAAUUAUUUGCAAGACAGACCCUGUGACCUGUAGAGGCAAAAUAUAUGGUGGCUUGCCUGGCUGGCCUGUGAUAUAGUGGACUGUCUUAGUGAUCGGACUUCAGGGAGCAACCUAUAGGAAAUGCAAAGGCUUAGAGGGGACGGACAGCUCCCUGACCCUCUUGCGGUCGCACUAGUGUGGAAUUCUCGGGUGUCAAGG
B4: ENSMUSG00000061578.1182|Ksr2 (ssRNA)
RNA: GGGAGUUCUACAGUCCGACGAUCGCUUCGAUAUCCGCAUGCUAUGUCCUCGGGUGUCUCUGCUGUAUAUAGGCCAGUCACAAGCCCUUCUAAAAGCCUGCUCUUGUCUGCUUUUGUUUCUCCACCAUGCCCCCUGCCACCUCUUCUGACAGUGCUCAGAUUUAUCAGCCACCUGACCCACAGACCCAUAUGGACACACUAGAAAGCCCAUCCUAGGUCUUUCCAUGGUCUCUCACACCCCUGUCCCCGUCCCCUCCACCCCCCGGCAGCAUGCUUCACUCUAUGAAUGAGCCGCUGGGAUAUUCUCUUGCGGUCGCACUAGUGUGGAAUUCUCGGGUGUCAAGG
B5: ENSMUSG00000061578.1466|Ksr2|42:46 (ssRNA)
RNA: GGGAGUUCUACAGUCCGACGAUCGCUUCGAUAUCCGCAUGCUAUAUGAAUGAAUGGAUGAAUGGAUGGGUGAAUGGAUGGAUAGCAUACUGAAUAAAUGGAUGGAUGGAUGGAUUGAUUUGUGAAUGAAUGGAUGAAUGGAUGGGUAGGUGGGUGGAUGCAUAGGCAAGUAGAUGAAUGAAUAUGUGGGUAGAAGGGUGAGUGGGUGGAUGAAUGGAUGGAUAGGUUGGUAGGUUAAUGUAUUCGUGGAUGGGUGAAUGGAUGGAUGGAUAGAUAGAUGGGAAGGUGGAUGGACAGAUGGAUGCUCUUGCGGUCGCACUAGUGUGGAAUUCUCGGGUGUCAAGG
B6: ENSMUSG00000061578.1468|Ksr2|30:34 (ssRNA)
RNA: GGGAGUUCUACAGUCCGACGAUCGCUUCGAUAUCCGCAUGCUAGAUGAAUGGAUGGGUGAAUGGAUGGAUAGCAUACUGAAUAAAUGGAUGGAUGGAUGGAUUGAUUUGUGAAUGAAUGGAUGAAUGGAUGGGUAGGUGGGUGGAUGCAUAGGCAAGUAGAUGAAUGAAUAUGUGGGUAGAAGGGUGAGUGGGUGGAUGAAUGGAUGGAUAGGUUGGUAGGUUAAUGUAUUCGUGGAUGGGUGAAUGGAUGGAUGGAUAGAUAGAUGGGAAGGUGGAUGGACAGAUGGAUGGAUGGAUAGAUACUCUUGCGGUCGCACUAGUGUGGAAUUCUCGGGUGUCAAGG
B7: ENSMUSG00000061578.1465|Ksr2|48:52 (ssRNA)
RNA: GGGAGUUCUACAGUCCGACGAUCGCUUCGAUAUCCGCAUGCUAUAGGUAUAUGAAUGAAUGGAUGAAUGGAUGGGUGAAUGGAUGGAUAGCAUACUGAAUAAAUGGAUGGAUGGAUGGAUUGAUUUGUGAAUGAAUGGAUGAAUGGAUGGGUAGGUGGGUGGAUGCAUAGGCAAGUAGAUGAAUGAAUAUGUGGGUAGAAGGGUGAGUGGGUGGAUGAAUGGAUGGAUAGGUUGGUAGGUUAAUGUAUUCGUGGAUGGGUGAAUGGAUGGAUGGAUAGAUAGAUGGGAAGGUGGAUGGACAGACUCUUGCGGUCGCACUAGUGUGGAAUUCUCGGGUGUCAAGG
B8: ENSMUSG00000061578.1469|Ksr2|24:28 (ssRNA)
RNA: GGGAGUUCUACAGUCCGACGAUCGCUUCGAUAUCCGCAUGCUAUGGAUGGGUGAAUGGAUGGAUAGCAUACUGAAUAAAUGGAUGGAUGGAUGGAUUGAUUUGUGAAUGAAUGGAUGAAUGGAUGGGUAGGUGGGUGGAUGCAUAGGCAAGUAGAUGAAUGAAUAUGUGGGUAGAAGGGUGAGUGGGUGGAUGAAUGGAUGGAUAGGUUGGUAGGUUAAUGUAUUCGUGGAUGGGUGAAUGGAUGGAUGGAUAGAUAGAUGGGAAGGUGGAUGGACAGAUGGAUGGAUGGAUAGAUAGAUGGACUCUUGCGGUCGCACUAGUGUGGAAUUCUCGGGUGUCAAGG
B9: ENSMUSG00000061578.1463|Ksr2|60:64 (ssRNA)
RNA: GGGAGUUCUACAGUCCGACGAUCGCUUCGAUAUCCGCAUGCUAUAGGUGGGUAGAUAGGUAUAUGAAUGAAUGGAUGAAUGGAUGGGUGAAUGGAUGGAUAGCAUACUGAAUAAAUGGAUGGAUGGAUGGAUUGAUUUGUGAAUGAAUGGAUGAAUGGAUGGGUAGGUGGGUGGAUGCAUAGGCAAGUAGAUGAAUGAAUAUGUGGGUAGAAGGGUGAGUGGGUGGAUGAAUGGAUGGAUAGGUUGGUAGGUUAAUGUAUUCGUGGAUGGGUGAAUGGAUGGAUGGAUAGAUAGAUGGGAAGGCUCUUGCGGUCGCACUAGUGUGGAAUUCUCGGGUGUCAAGG
B10: ENSMUSG00000061578.1472|Ksr2|6:10 (ssRNA)
RNA: GGGAGUUCUACAGUCCGACGAUCGCUUCGAUAUCCGCAUGCUAGAUAGCAUACUGAAUAAAUGGAUGGAUGGAUGGAUUGAUUUGUGAAUGAAUGGAUGAAUGGAUGGGUAGGUGGGUGGAUGCAUAGGCAAGUAGAUGAAUGAAUAUGUGGGUAGAAGGGUGAGUGGGUGGAUGAAUGGAUGGAUAGGUUGGUAGGUUAAUGUAUUCGUGGAUGGGUGAAUGGAUGGAUGGAUAGAUAGAUGGGAAGGUGGAUGGACAGAUGGAUGGAUGGAUAGAUAGAUGGACAGGUGGUUGGUGGAUAACUCUUGCGGUCGCACUAGUGUGGAAUUCUCGGGUGUCAAGG
B11: ENSMUSG00000061578.1469|Ksr2 (ssRNA)
RNA: B8 RNA with C67G, A68U, U69A, A70U, C71G
B12: ENSMUSG00000061578.1467|Ksr2|36:40 (ssRNA)
RNA: GGGAGUUCUACAGUCCGACGAUCGCUUCGAUAUCCGCAUGCUAUGAAUGGAUGAAUGGAUGGGUGAAUGGAUGGAUAGCAUACUGAAUAAAUGGAUGGAUGGAUGGAUUGAUUUGUGAAUGAAUGGAUGAAUGGAUGGGUAGGUGGGUGGAUGCAUAGGCAAGUAGAUGAAUGAAUAUGUGGGUAGAAGGGUGAGUGGGUGGAUGAAUGGAUGGAUAGGUUGGUAGGUUAAUGUAUUCGUGGAUGGGUGAAUGGAUGGAUGGAUAGAUAGAUGGGAAGGUGGAUGGACAGAUGGAUGGAUGGACUCUUGCGGUCGCACUAGUGUGGAAUUCUCGGGUGUCAAGG
B13: ENSMUSG00000029636.74|Wasf3 (ssRNA)
RNA: GGGAGUUCUACAGUCCGACGAUCGCUUCGAUAUCCGCAUGCUACCCACGUCAGCUCUCUGCAAGAUCACUGGCUGUGUGUCUCAGUGAUGUCUUCCAACCAGUGGGUGAUACGUUUUCCUGUUUCUUCCCUUUGCAAAUUGAAUUCCAGGUAGAUAUGGUUGUAGAGGGGAAAGUUUAACAAAUCAGAAUGAAAUGUUUGUCUGUUUGCACACUGGGCCUGGUGGCCUCCAAGGAAAUGUGUACGAUCGUUUGCUUUCUCUAUCUUGGCGCUUGCAACCGAGAGCGGCCAUUUUUAUGAGGGGCUCUUGCGGUCGCACUAGUGUGGAAUUCUCGGGUGUCAAGG

The binders below were run against TDP-43 (Homo sapiens, UniProt Q13148 1-414) (assay: RNA Bind-n-Seq with designed 260-mer pool; 25 mM Tris-HCl, 150 mM KCl, 3 mM MgCl2, BSA (printed 500 mg/mL), 20 units/mL SUPERase IN; pH not stated; 500 nM RNA pool, 1 h, 4 C; TDP-43 5, 50, 500 nM; high values mean tight binding). Details: protein: recombinant; tags: SBP (GST cleaved off with PreScission; pGEX-GST-SBP).
TDP-43, sequence (Q13148 whole entry): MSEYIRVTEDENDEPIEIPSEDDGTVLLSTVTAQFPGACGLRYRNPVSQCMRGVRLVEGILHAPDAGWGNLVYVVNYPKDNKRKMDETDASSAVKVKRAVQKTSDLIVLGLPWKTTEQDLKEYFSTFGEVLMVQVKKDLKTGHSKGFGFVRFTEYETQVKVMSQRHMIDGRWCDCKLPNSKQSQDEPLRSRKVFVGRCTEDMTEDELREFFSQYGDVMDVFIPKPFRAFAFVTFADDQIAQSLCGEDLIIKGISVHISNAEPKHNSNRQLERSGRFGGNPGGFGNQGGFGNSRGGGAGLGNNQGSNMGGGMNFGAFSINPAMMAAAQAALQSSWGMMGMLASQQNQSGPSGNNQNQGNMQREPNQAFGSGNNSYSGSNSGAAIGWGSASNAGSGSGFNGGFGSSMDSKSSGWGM
Method in brief: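 The incubation lasted 1 h at 4 °C and used 500 nM of an in vitro-transcribed 260-nt 3′ UTR oligo pool with recombinant SBP-tagged TDP-43 at 5, 50 or 500 nM immobilized on streptavidin beads. It took place in 25 mM Tris-HCl, 150 mM KCl, 3 mM MgCl2, BSA and SUPERase IN. Bound RNA was washed, eluted with biotin, converted to cDNA, PCR-amplified and sequenced to give R, each oligo's normalized abundance in the bound sample divided by that in input. Two independent protein batches provided the duplicates.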
For B1, the binding signal was 0.125 R (bound/input frequency ratio).
For B2, the binding signal was 0.616 R (bound/input frequency ratio).
For B3, the binding signal was 0.762 R (bound/input frequency ratio).
For B4, the binding signal was 0.904 R (bound/input frequency ratio).
In the case of B5, the binding signal is reported as 6.95 R (bound/input frequency ratio).
In the case of B6, the binding signal is reported as 8.93 R (bound/input frequency ratio).
With B7 the binding signal was 5.93 R (bound/input frequency ratio).
For B8, the binding signal was 12.1 R (bound/input frequency ratio).
For B9, the binding signal was 4.6 R (bound/input frequency ratio).
B10 was tested, and the binding signal was 5.45 R (bound/input frequency ratio).
B11 was tested, and the binding signal was 5.88 R (bound/input frequency ratio).
B12 was tested, and the binding signal was 6.51 R (bound/input frequency ratio).
For B13, the binding signal was 2.22 R (bound/input frequency ratio).

From paper PMC12864922, “TDP-43 directly inhibits mRNA accumulation in neurites through modulation of mRNA stability”
